Drawing on PubChem BioAssay (NCI), this text covers growth for 16 molecules.

“And” between values parts separate entries of the source, which are not always exact repeats. Equal values may be shown once. Compounds without any hit were thinned out: in the full panel of roughly 83,000, 20% have a hit.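 Each cell line was grown in a 96-well plate and treated with one concentration of compound for 48 hours. Values below 10 were considered active.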 A number with no mark means an inactive call. The source made the active and inactive calls.

Common to all, as to test: NCI-60 one-dose screen, 48 h (100 = growth as untreated, 0 = no growth, -100 = all killed)
For experiment [1], the system named is HCT-15 colon. Conditions: 10 µM.
In experiment [2] the test system is HT29 colon. Conditions: 10 µM.
Experiment [3] has as its system SNB-75 CNS. Conditions: 10 µM.
Experiment [4] concerns U251 CNS. Conditions: 10 µM.
The subject of experiment [5] is PC-3 prostate. Conditions: 10 µM.
The subject of experiment [6] is SK-MEL-5 melanoma. Conditions: 10 µM.
Experiment [7] deals with UACC-62 melanoma.
Experiment [8] concerns LOX IMVI melanoma. Conditions: 10 µM.
Experiment [9] relates to SK-MEL-28 melanoma. Conditions: 10 µM.
Experiment [10] concerns SNB-19 CNS. Conditions: 10 µM.

Turning to `Cc1cc(NC(=O)CSCC(=O)O)no1`, the growth in experiment [1] is 96.7%; in [2], 98.5%; in [3], 102%; in experiment [4] it was 101%; in [5], 98.6%; in experiment [6], 101%. The growth in experiment [7] (10 µM unless noted) is 94.7%; in experiment [8], 103%; in experiment [9], 108%.
On to `CC(C)(C)n1nc(C2CC2)c(Br)c1NC(=O)c1ccccc1F`, for which the growth in [1] was 93.4%; in [2], 103%; in [3], 78.4%; in [5], 91.5%; in experiment [6] it was 99.7%; in experiment [7] (10 µM unless noted), 90.7%. Further, the growth in experiment [8] is 99.1%; in experiment [9], 100%.
`Nc1ccc(N=Nc2ccc(S(=O)(=O)O)cc2)c2ccccc12`: the growth is 99.9% in experiment [1]; 107% in [2]; 81.6% in experiment [3]; 98.9% in experiment [4]; 87.4% in experiment [5]; 94.4% in [6]. The values for the growth in experiment [7] (10 µM unless noted), in experiment [8] and in experiment [9] were 90.7%, 100% and 103%, respectively.
As to `CC(=O)c1sc2c(c1OC(=O)c1ccc(Cl)cc1Cl)c(=O)n(-c1ccccc1)c(=S)n2-c1ccccc1`, the growth in experiment [1] was 3.9% (active); in [2], -23.9% (active); in experiment [10] it was 16.3%; in [4], 1.6% (active); in experiment [5] it was -29.7% (active); in experiment [6], 42.7%. For the same molecule, the growth in [7] (10 µM) was 29.4%; in experiment [7] (100 µM) it was -11.6% (active) and -45.7% (active); in experiment [8], -18.9% (active).
For `COc1ccccc1NC(=O)C1=C(C)NC(C)=C(C(=O)Nc2ccccc2OC)C1c1cccc([N+](=O)[O-])c1`, the growth was 64.4% in [1]; 75.8% in experiment [2]; 74.2% in experiment [3]; 76% in experiment [4]; 41.6% in [5]; 61.5% in [6]. The growth in experiment [7] (10 µM unless noted) was 54.5%; in experiment [8] it was 69.1%; in [9], 82.2%.
On to `CCOC(=O)c1cc(/C=C/c2ccc(Cl)cc2Cl)on1`, for which the growth in experiment [1] is -66.1% (active); in [2], 1.53% (active); in experiment [3] it was 58.9%; in experiment [4], 6.71% (active); in [5], 44%; in [6], 92.3%. The growth in [7] (10 µM unless noted) was 48.7%; in experiment [8], -90.1% (active); in experiment [9] it was 86.1%.
As to `COc1cc2c(cc1OC)[C@H](C(=O)O)[C@@H](c1ccc(OC(C)C)c(OC)c1)N(C)C2=O`, the growth in experiment [1] was 101%; in experiment [2], 105%; in experiment [3], 90.4%; in experiment [4] it was 97.3%; in experiment [5], 90%; in experiment [6], 102%. The growth was 89.6% in [7] (10 µM unless noted), 94.7% in experiment [8] and 116% in experiment [9].
As to `CN(C)Cc1cc(C(C)(C)CC(C)(C)C)ccc1O`, the growth in experiment [1] was 79.4%; in [2] it was 99.9%; in experiment [3] it was 79.9%; in [4], 90.8%; in experiment [5], 84.1%; in experiment [6], 100%. The growth in experiment [7] (10 µM unless noted) was 99.5%; in experiment [8] it was 94.9%; in [9], 109%.
Regarding `COc1ccccc1C1OC2=Nc3cc(C)c(C)cc3NC2C1=O` (stereo not given), the growth in [1] is 80.8%; in [2] it was 93.1%; in experiment [3] it was -13.2% (active); in [4], 53%; in experiment [5], 82.5%; in experiment [6], 78.3%. The figures for the growth in [7] (10 µM unless noted), in experiment [8] and in [9] were 76.2%, 72.3% and 106%, respectively.
For the molecule `COc1ccccc1NC(=O)c1cc2cc(Br)ccc2cc1O`, the growth was 7.97% (active) in [1]; 72.8% in [2]; 12.4% in experiment [3]; 8.67% (active) in experiment [4]; -35.3% (active) in experiment [5]; -74.6% (active) in experiment [6]. Further, the growth is 24.3% in experiment [7] (10 µM unless noted), 3.26% (active) in [8] and 34.6% in [9].
Turning to `CC(=O)OCC(=O)[C@@]1(O)CC[C@H]2[C@@H]3CC[C@@H]4C[C@H](O)CC[C@]4(C)[C@H]3C(=O)C[C@@]21C`, the growth in experiment [1] is 106%; in experiment [2] it was 117%; in experiment [3] it was 88.6%; in experiment [4], 102%; in experiment [5] it was 95.5%; in experiment [6], 97.1%. The growth in experiment [7] (10 µM unless noted) is 103%; in experiment [8], 101%; in experiment [9], 121%.
For `CNS(=O)(=O)c1ccc(Cl)c(Cl)c1`, the growth in experiment [1] was 99.9%; in experiment [2] it was 106%; in experiment [3], 87.8%; in experiment [4] it was 99.3%; in experiment [5], 113%; in [6] it was 96.7%. Further, the results for the growth in [7] (10 µM unless noted), in experiment [8] and in experiment [9] were 86.6%, 102% and 119%, respectively.
Consider `Cc1ccncc1C(N)=O`, for which the growth in experiment [1] is 96.6%; in experiment [2] it was 105%; in [3] it was 80.9%; in experiment [4], 98.3%; in [6], 100%; in experiment [7] (10 µM unless noted), 95.8%. Further, the results for the growth in experiment [8] and in experiment [9] were 93.2% and 114%, respectively.
For the molecule `CCCCNC(=O)C(=O)NCCCC`, the growth in [1] was 105%; in [2] it was 120%; in experiment [3], 116%; in experiment [4] it was 114%; in experiment [5], 105%; in [6], 100%. In addition, the growth in experiment [7] (10 µM unless noted) was 92.6%; in experiment [8], 102%; in [9], 112%.
For `Cc1c(O)cnc2nn(-c3ccccc3)c(=N)n12`, the growth in [1] was 100%; in experiment [2] it was 96.3%; in experiment [3], 76.4%; in experiment [5], 119%; in experiment [6] it was 101%; in experiment [7] (10 µM unless noted) it was 106%. In addition, the growth is 102% in experiment [8] and 112% in experiment [9].
With `CC(=O)Nc1cccc(NC(C)=O)n1`, the growth is 103% in experiment [1]; 110% in experiment [2]; 106% in experiment [3]; 102% in experiment [4]; 105% in experiment [6]; 97.5% in experiment [7] (10 µM unless noted). Also, the growth in [8] is 103%; in experiment [9], 108%.
